Assay results from the supplement of paper PMC11732987, “Enantioselective OTUD7B fragment discovery through chemoproteomics screening and high-throughput optimisation” (Communications Chemistry, 2025).

Tests used:
Experiment in all cases: log2 ratio of Biotin-Ahx-Ub-VS probe labelling (fragment/DMSO); higher = less target engagement (more negative = stronger competition), active = hit call of the paper (q ≤ 0.05, log2 ratio ≤ -1)
Details in all cases: compound concentration: 200 uM; treatment time: 3 h
[1] = biological target: T1, USP42 (UniProt Q9H9J4)
T1 sequence (whole entry): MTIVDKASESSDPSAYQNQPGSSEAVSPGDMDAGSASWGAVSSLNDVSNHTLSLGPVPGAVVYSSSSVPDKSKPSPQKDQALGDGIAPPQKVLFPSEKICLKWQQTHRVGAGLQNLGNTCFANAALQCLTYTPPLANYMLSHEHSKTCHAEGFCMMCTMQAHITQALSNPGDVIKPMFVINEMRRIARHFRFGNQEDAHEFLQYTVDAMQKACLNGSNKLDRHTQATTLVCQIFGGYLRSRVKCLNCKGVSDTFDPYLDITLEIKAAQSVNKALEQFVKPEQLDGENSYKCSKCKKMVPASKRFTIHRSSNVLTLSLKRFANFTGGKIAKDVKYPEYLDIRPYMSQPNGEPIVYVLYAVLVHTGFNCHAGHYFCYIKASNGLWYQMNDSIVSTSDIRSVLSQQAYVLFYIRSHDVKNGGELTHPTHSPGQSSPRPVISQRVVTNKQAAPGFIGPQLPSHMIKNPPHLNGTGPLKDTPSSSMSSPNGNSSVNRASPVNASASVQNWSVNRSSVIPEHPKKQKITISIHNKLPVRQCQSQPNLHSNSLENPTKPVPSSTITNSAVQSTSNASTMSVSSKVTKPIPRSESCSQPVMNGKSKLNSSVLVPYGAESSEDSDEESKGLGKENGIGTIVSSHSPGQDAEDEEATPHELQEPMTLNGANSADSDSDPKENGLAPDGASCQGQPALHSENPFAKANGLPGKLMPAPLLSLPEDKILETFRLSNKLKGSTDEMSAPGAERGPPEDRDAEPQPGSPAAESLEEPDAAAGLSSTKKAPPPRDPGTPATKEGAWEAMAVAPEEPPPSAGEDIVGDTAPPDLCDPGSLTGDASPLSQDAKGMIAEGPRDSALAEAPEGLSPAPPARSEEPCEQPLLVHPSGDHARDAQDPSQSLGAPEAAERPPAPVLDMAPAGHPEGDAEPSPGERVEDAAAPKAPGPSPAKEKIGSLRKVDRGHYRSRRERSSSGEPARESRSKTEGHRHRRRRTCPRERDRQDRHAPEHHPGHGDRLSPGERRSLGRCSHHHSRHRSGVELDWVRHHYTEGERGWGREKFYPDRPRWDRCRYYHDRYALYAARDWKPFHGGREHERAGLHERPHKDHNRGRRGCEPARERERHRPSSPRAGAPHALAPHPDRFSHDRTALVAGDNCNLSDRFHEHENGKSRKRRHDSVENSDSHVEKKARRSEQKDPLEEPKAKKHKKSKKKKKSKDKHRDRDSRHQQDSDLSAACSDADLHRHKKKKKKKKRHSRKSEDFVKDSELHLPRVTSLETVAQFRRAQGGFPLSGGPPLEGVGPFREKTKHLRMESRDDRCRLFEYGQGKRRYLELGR
Summary of the method: (§1)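 Labelled DUBs from HEK293T lysate were NeutrAvidin-enriched, digested with LysC and trypsin, and run by diaPASEF LC-MS/MS. Before that, each 495 µg sample in Tris/CHAPS/IGEPAL buffer with protease inhibitors was treated in triplicate with fragment at 200 µM or vehicle for 3 h, then with Biotin-Ahx-Ub-VS at 0.5 µM final for 1 h. Values are average log2 ratios of fragment over vehicle by unpaired t-test, based on global-median-normalised Spectronaut label-free quantities from proteins with ≥2 unique peptides.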

[2] = biological target: USP46 (UniProt P62068)
Sequence of USP46 (P62068 whole entry): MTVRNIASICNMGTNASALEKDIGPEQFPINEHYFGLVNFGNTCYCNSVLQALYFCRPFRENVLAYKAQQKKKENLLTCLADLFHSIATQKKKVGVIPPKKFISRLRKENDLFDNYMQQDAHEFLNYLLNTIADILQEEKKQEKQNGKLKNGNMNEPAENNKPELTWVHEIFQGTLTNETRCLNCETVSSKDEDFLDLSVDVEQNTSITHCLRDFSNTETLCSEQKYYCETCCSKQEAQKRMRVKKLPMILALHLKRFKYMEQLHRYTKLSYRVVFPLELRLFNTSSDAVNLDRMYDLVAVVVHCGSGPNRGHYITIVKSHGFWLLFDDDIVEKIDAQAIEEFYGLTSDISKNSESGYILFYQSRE
Summary of the method: as §1

[3] = biological target: T2, USP47 (UniProt Q96K76)
T2 sequence (whole entry): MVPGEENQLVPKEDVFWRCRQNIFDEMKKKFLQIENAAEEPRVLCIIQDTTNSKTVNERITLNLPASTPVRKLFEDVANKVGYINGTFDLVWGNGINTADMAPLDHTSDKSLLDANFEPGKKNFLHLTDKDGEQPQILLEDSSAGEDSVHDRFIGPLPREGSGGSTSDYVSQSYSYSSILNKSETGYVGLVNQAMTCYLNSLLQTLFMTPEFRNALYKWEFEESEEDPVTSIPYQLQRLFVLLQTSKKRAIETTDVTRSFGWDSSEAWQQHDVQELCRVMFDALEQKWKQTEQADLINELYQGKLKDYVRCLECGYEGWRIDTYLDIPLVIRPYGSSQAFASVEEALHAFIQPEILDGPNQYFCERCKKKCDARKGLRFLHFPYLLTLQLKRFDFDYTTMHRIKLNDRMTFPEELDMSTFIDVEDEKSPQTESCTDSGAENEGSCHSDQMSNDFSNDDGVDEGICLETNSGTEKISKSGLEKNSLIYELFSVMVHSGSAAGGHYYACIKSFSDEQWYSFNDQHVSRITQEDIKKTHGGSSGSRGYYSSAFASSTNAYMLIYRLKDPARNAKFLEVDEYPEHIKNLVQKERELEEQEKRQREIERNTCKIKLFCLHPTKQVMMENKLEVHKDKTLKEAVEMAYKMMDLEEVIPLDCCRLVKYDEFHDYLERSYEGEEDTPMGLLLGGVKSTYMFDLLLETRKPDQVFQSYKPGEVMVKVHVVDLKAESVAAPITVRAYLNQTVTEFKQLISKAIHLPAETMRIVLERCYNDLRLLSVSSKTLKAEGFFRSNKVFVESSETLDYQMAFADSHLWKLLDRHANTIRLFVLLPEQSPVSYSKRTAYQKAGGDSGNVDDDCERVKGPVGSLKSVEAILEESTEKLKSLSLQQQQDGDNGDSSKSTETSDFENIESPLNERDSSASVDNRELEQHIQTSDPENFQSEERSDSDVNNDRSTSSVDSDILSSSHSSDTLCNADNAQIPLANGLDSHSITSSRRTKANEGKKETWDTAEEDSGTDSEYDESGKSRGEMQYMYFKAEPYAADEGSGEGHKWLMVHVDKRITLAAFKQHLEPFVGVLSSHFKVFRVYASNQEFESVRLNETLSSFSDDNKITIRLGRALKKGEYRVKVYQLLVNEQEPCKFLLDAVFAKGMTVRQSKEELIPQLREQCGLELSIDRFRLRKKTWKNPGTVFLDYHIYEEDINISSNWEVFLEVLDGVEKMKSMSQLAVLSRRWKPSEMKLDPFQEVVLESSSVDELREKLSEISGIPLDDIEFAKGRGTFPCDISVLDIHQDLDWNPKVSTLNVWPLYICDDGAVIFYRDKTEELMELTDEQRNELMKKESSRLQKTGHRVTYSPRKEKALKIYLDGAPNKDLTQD
Summary of the method: as §1

[4] = biological target: T3, USP48 (UniProt Q86UV5)
T3 sequence (whole entry): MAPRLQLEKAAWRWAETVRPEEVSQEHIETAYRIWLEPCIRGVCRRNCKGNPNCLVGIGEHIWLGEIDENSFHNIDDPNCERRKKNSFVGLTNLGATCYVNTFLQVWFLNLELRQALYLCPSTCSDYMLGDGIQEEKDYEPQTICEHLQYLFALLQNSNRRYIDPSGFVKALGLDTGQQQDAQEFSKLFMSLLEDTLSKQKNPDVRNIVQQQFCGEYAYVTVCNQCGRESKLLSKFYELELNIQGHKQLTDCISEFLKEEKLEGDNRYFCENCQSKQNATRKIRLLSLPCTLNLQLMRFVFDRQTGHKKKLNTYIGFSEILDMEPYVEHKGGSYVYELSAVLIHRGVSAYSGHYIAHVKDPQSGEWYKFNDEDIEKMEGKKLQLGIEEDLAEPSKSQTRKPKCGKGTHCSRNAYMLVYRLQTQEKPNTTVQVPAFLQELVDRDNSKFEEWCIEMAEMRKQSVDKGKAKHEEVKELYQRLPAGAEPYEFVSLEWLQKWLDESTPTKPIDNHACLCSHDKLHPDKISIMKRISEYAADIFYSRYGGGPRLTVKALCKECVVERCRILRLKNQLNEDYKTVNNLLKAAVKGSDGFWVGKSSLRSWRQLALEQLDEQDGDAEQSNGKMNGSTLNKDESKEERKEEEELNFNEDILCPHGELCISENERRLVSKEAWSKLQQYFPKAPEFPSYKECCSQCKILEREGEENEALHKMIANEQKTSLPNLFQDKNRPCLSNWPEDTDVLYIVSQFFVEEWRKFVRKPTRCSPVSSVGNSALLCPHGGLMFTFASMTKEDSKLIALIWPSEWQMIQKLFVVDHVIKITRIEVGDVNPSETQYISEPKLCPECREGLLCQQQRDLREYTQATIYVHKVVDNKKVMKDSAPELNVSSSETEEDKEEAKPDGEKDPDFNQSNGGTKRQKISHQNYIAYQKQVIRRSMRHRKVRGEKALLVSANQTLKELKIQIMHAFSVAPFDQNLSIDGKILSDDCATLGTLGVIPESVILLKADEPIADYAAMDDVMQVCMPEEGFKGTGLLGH
Summary of the method: as §1

[5] = biological target: T4, USP5 (UniProt P45974)
T4 sequence (whole entry): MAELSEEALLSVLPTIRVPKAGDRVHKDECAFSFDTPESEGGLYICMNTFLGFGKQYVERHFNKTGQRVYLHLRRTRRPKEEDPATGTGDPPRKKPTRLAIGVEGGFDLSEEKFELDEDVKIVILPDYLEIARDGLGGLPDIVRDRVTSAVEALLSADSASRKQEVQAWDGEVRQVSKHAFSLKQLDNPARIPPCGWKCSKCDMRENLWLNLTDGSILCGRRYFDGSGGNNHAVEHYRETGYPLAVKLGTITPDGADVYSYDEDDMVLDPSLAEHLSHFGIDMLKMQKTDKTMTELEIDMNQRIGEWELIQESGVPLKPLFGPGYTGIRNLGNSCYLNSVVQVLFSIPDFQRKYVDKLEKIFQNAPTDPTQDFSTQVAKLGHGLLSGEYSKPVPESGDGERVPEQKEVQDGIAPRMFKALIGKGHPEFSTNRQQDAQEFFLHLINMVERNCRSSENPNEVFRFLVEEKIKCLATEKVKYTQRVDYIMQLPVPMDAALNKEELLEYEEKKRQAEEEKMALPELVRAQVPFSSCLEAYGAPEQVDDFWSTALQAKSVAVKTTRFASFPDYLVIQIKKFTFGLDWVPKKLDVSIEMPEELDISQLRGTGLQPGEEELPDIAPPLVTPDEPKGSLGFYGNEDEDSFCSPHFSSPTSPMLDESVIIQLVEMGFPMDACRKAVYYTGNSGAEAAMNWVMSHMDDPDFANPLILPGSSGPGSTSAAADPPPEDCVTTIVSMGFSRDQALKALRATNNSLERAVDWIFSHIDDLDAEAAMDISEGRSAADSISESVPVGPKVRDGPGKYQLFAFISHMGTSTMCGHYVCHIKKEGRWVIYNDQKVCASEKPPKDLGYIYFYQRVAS
Summary of the method: as §1

[6] = biological target: USP54 (UniProt Q70EL1)
Summary of the method: as §1

[7] = biological target: USP7 (UniProt Q93009)
Sequence of USP7 (Q93009 whole entry, looked up): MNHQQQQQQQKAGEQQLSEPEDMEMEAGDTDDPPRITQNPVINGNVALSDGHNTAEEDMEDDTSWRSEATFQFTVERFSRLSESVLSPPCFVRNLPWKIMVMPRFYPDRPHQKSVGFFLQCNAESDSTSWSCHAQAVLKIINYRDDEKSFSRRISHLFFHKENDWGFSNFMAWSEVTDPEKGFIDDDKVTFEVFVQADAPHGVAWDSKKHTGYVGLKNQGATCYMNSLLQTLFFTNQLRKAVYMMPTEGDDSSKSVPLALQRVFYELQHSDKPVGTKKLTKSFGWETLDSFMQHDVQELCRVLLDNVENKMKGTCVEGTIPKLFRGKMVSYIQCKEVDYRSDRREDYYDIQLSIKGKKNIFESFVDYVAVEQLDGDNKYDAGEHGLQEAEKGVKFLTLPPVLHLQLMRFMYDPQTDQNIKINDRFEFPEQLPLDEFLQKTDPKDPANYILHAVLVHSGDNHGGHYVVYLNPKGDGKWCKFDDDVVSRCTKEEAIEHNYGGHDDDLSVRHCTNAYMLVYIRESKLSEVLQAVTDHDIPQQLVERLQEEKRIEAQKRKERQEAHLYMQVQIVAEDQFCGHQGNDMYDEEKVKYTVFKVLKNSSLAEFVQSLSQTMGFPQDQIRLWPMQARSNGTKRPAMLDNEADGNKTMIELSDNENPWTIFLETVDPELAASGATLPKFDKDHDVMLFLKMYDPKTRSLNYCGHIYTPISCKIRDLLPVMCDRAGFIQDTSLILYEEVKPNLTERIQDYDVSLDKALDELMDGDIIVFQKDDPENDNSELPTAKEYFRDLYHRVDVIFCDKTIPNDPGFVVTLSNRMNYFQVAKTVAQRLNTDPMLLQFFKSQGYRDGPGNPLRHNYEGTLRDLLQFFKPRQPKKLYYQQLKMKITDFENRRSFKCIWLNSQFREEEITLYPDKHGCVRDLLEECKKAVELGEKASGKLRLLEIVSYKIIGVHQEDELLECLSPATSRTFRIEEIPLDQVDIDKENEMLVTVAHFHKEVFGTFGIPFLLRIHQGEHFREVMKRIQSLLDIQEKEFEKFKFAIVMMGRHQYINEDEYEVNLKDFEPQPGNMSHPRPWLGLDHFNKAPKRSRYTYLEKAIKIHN
Summary of the method: as §1

[8] = biological target: T5, USP8 (UniProt P40818)
T5 sequence (whole entry): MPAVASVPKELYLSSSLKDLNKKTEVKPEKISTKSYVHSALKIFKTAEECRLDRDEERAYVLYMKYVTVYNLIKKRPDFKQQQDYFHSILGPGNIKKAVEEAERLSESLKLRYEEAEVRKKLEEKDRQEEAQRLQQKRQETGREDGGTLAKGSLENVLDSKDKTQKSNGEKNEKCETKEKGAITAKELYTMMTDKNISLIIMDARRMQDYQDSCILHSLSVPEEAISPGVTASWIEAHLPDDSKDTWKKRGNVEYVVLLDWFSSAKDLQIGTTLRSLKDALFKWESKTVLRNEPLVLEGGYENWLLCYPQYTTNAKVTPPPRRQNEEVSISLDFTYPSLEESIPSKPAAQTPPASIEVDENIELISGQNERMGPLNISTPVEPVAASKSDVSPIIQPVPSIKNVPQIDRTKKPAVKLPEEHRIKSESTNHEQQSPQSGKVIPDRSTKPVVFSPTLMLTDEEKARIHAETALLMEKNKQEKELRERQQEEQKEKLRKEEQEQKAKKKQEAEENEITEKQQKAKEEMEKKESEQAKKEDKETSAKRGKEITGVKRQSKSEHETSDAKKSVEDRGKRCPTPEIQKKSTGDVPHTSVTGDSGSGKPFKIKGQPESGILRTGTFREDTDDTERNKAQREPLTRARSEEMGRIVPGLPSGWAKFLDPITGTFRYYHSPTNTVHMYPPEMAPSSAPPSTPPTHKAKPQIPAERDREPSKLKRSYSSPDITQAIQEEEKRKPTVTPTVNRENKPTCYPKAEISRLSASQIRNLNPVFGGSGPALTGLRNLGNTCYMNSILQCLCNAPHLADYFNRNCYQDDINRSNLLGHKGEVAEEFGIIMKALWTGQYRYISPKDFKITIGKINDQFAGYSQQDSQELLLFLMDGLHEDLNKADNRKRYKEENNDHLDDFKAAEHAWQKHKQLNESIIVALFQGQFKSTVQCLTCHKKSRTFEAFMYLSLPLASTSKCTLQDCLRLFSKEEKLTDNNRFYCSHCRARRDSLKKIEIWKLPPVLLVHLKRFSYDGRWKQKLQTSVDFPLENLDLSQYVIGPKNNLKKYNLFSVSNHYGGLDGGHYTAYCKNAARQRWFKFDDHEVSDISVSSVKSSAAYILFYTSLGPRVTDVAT
Summary of the method: as §1

[9] = biological target: USP9X (UniProt Q93008)
Sequence of USP9X (Q93008 whole entry): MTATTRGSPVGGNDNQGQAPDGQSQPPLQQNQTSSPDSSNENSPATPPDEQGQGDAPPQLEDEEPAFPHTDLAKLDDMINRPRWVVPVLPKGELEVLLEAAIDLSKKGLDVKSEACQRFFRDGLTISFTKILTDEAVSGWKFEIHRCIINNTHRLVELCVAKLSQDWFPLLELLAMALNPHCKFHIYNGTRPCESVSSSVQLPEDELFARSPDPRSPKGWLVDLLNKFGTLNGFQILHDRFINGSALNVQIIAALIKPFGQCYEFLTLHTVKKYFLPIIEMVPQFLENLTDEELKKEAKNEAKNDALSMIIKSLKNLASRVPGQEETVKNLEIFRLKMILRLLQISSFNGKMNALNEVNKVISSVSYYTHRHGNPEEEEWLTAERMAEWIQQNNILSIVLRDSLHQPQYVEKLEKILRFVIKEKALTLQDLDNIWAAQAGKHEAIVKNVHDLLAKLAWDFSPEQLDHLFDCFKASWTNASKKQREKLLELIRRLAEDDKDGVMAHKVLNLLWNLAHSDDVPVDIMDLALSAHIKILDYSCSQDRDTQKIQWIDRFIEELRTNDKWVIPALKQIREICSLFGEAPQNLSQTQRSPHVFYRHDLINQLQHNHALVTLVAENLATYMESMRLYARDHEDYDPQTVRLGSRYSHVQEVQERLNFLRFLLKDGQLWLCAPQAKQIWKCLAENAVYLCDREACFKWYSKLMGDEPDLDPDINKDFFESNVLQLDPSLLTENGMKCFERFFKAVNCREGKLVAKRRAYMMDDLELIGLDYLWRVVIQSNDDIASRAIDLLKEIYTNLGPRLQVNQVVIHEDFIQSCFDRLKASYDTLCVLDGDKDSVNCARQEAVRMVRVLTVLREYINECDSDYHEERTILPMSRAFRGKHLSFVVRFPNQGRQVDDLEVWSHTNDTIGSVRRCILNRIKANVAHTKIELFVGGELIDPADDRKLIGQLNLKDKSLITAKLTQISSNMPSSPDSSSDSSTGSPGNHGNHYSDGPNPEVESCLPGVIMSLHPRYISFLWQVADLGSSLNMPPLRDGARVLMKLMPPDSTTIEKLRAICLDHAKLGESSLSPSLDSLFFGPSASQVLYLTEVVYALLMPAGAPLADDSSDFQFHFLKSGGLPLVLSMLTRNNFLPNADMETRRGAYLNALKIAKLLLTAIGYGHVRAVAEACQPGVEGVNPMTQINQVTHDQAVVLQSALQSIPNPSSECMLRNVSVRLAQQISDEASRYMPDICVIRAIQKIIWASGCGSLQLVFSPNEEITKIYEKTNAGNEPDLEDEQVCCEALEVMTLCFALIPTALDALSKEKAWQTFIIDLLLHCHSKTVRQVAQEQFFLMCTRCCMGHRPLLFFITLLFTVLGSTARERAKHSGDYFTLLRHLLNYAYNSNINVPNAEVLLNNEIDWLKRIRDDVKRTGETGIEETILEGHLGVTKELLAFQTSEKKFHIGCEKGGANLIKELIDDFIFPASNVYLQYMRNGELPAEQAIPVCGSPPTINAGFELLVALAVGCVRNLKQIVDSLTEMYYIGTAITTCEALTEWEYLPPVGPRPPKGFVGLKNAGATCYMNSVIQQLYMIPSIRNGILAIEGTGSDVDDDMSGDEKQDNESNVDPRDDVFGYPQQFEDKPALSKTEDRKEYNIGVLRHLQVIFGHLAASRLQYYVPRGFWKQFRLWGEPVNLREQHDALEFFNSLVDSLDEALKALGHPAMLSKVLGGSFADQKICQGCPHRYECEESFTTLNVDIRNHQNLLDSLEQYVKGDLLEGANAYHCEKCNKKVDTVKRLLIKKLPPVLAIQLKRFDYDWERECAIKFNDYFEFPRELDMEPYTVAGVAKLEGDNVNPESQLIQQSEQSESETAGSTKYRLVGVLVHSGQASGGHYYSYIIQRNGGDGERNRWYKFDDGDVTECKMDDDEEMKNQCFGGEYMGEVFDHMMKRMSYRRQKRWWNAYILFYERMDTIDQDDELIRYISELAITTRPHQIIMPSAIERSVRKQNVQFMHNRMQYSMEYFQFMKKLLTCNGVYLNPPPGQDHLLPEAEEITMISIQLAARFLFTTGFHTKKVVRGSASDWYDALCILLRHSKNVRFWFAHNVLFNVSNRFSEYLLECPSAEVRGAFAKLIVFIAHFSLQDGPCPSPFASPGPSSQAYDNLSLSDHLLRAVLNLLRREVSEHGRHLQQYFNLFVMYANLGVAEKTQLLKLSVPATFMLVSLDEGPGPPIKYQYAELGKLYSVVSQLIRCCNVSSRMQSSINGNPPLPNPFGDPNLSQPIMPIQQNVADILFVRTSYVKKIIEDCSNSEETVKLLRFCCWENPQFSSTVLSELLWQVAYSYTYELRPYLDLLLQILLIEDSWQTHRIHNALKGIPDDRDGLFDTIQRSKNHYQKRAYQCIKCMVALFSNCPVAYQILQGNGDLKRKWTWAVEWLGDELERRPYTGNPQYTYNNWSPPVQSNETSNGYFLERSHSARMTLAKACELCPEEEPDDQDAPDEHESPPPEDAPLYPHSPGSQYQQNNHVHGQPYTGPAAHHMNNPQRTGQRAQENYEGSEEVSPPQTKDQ
Summary of the method: as §1

[10] = biological target: UniProt O00487
Sequence of UniProt O00487 (O00487 whole entry): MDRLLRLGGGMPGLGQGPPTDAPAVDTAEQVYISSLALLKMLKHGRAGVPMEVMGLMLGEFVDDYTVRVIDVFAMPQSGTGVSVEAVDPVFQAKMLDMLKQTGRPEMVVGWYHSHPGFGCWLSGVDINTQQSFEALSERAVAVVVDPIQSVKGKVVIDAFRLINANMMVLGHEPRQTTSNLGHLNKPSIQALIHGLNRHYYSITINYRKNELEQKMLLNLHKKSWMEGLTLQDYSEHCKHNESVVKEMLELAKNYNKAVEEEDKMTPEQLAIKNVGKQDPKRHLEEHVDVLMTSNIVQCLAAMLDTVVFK
Summary of the method: as §1

Measured: log2 ratio of Biotin-Ahx-Ub-VS probe labelling

O=C(CCl)NC1CCS(=O)(=O)c2ccccc21 (stereo not given)
inactive: [1] -0.57 | [2] -0.0772 | [3] -0.498 | [4] -0.471 | [5] -0.0632 | [6] 0.689 | [7] -0.288 | [8] -0.538 | [9] -0.445 | [10] -0.242
